The source of these data is PubChem BioAssay (NCI).

This is part of a sample that, as a whole, favours compounds with a hit. Of some 83,000 tested, about 20% had one in any assay.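 Treatment: one concentration, 48 hours, 96-well format. Scoring: percent growth, with anything below 10 considered active.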 Values without a mark were called inactive. Calls of active or inactive are those of the source.

Some test systems named below: SK-MEL-2 melanoma; EKVX NSCLC; UO-31 renal; TK-10 renal; ACHN renal; CAKI-1 renal; A498 renal; CCRF-CEM leukemia; MOLT-4 leukemia; SR leukemia; RPMI-8226 leukemia; OVCAR-8 ovarian; OVCAR-5 ovarian; OVCAR-4 ovarian; SK-OV-3 ovarian; IGROV1 ovarian; OVCAR-3 ovarian; HS 578T breast; NCI/ADR-RES ovarian.
Common to all, as to assay: NCI-60 one-dose screen, 48 h (100 = growth as untreated, 0 = no growth, -100 = all killed)
Conditions in all cases: 10 µM unless noted

Consider `O=C1NC(=O)C(c2ccc(Cl)cc2Cl)N1` (centres undefined), for which the growth in the assay on SK-MEL-2 melanoma was 110%; with EKVX NSCLC, 113%; with UO-31 renal it was 73.2%; in the assay on TK-10 renal it was 98.1%; with ACHN renal, 110%; in the assay on CAKI-1 renal, 100%. Moreover, the growth with A498 renal is 96.6%; in the assay on CCRF-CEM leukemia it was 93.2%; in the assay on MOLT-4 leukemia, 94.3%; with SR leukemia it was 92.6%; in the assay on RPMI-8226 leukemia it was 109%; in the assay with OVCAR-8 ovarian it was 112%. Moreover, the growth in the assay on OVCAR-5 ovarian was 106%; in the assay with OVCAR-4 ovarian, 113%; with SK-OV-3 ovarian, 108%; in the assay on IGROV1 ovarian, 114%; in the assay on OVCAR-3 ovarian, 112%; with HS 578T breast, 102%. In addition, the growth in the assay with NCI/ADR-RES ovarian was 106%.

Turning to `COc1ccc(-c2cc(=O)c3c(OC)c4ccoc4cc3o2)cc1`, the growth in the assay on SK-MEL-2 melanoma is 131%; in the assay with EKVX NSCLC, 86.3%; in the assay on UO-31 renal, 90.7%; with TK-10 renal it was 108%; with ACHN renal, 102%; in the assay on CAKI-1 renal, 103%. Also, the growth in the assay with A498 renal is 121%; with CCRF-CEM leukemia, 109%; with MOLT-4 leukemia, 84.7%; in the assay on SR leukemia it was 82.4%; in the assay on RPMI-8226 leukemia, 102%; with OVCAR-8 ovarian, 99.2%. In addition, the growth in the assay with OVCAR-5 ovarian is 93.6%; in the assay with OVCAR-4 ovarian, 109%; in the assay on SK-OV-3 ovarian it was 112%; in the assay on IGROV1 ovarian, 113%; in the assay on OVCAR-3 ovarian, 106%; with NCI/ADR-RES ovarian, 96.2%.

Take `C=C1C(=O)O[C@H]2[C@H]1CC/C(COC(=O)NCCc1ccc(OC)c(OC)c1)=C\CC[C@@]1(C)O[C@@H]21`: the growth in the assay on SK-MEL-2 melanoma is 83%; with EKVX NSCLC, 71.5%; with UO-31 renal, 43%; in the assay with TK-10 renal it was 36%; with ACHN renal, 8.5% (active); with CAKI-1 renal it was 45.2%. Besides, the growth in the assay with A498 renal is 81.3%; in the assay on CCRF-CEM leukemia it was -8.78% (active); in the assay on SR leukemia, 11.2%; in the assay on RPMI-8226 leukemia, 28.8%; in the assay on OVCAR-8 ovarian, 51%; in the assay with OVCAR-5 ovarian it was 82.8%. Further, the growth in the assay on OVCAR-4 ovarian was 49.9%; with SK-OV-3 ovarian, 99.3%; with IGROV1 ovarian, 55.9%; with OVCAR-3 ovarian, 25.8%; with HS 578T breast, 91.1%; in the assay with NCI/ADR-RES ovarian it was 103%.

Turning to `NC(=NCCCOc1ccc(Cl)cc1)Nc1ccc(C(F)(F)F)cc1`, the growth in the assay with SK-MEL-2 melanoma is 41.3%; in the assay on EKVX NSCLC, 50.5%; in the assay with UO-31 renal, 37.1%; in the assay with TK-10 renal, 76.1%; in the assay with ACHN renal it was 9.43% (active); with A498 renal, 35%. Besides, the growth was 3.2% (active) with CCRF-CEM leukemia; 4.99% (active) in the assay on MOLT-4 leukemia; -23.7% (active) in the assay with SR leukemia; -1.68% (active) in the assay on RPMI-8226 leukemia; 66.3% in the assay with OVCAR-8 ovarian; 48.4% in the assay with OVCAR-5 ovarian. For the same compound, the growth was 34% with OVCAR-4 ovarian; 78.1% in the assay on SK-OV-3 ovarian; 58.3% with OVCAR-3 ovarian; 52.4% in the assay with HS 578T breast; 62.8% in the assay on NCI/ADR-RES ovarian.

In the case of `COc1ccc(/C=C(\C#N)C(=O)Nc2cccc(Nc3nc(SC)nc(-c4cccc([N+](=O)[O-])c4)c3C#N)c2)cc1OC`, the growth in the assay on SK-MEL-2 melanoma is 113%; in the assay on EKVX NSCLC, 88.2%; in the assay on UO-31 renal, 88.3%; in the assay on TK-10 renal it was 176%; with ACHN renal, 93.8%; in the assay with A498 renal, 102%. Moreover, the growth in the assay with CCRF-CEM leukemia is 87.7%; in the assay with MOLT-4 leukemia, 93.1%; with RPMI-8226 leukemia it was 83.8%; with OVCAR-8 ovarian, 102%; in the assay with SK-OV-3 ovarian, 99%; in the assay on IGROV1 ovarian it was 74.7%. Also, the results for the growth with OVCAR-3 ovarian, with HS 578T breast and with NCI/ADR-RES ovarian were 112%, 104% and 104%, respectively.

For `OCCN1CCN(c2nc(Nc3ccc(-c4nc5ccccc5[nH]4)cc3)c3cn[nH]c3n2)CC1`, the growth in the assay on SK-MEL-2 melanoma was -83.6% (active); in the assay with EKVX NSCLC, -80.4% (active); in the assay on UO-31 renal it was -89.4% (active); with ACHN renal, -85.3% (active); in the assay with CAKI-1 renal, -97.3% (active); in the assay with A498 renal it was -78.8% (active). In addition, the growth in the assay with CCRF-CEM leukemia is -73.9% (active); with MOLT-4 leukemia, -79.6% (active); with SR leukemia it was -61.1% (active); in the assay with RPMI-8226 leukemia, -48.5% (active); with OVCAR-8 ovarian it was -91% (active); in the assay on OVCAR-5 ovarian, -76.2% (active). Also, the growth in the assay on OVCAR-4 ovarian is -74.6% (active); in the assay on SK-OV-3 ovarian it was -95.9% (active); in the assay on IGROV1 ovarian, -78% (active); in the assay with OVCAR-3 ovarian, -82.3% (active); with HS 578T breast it was -47% (active); with NCI/ADR-RES ovarian it was -77.3% (active).

For `Cc1cc(N[C@@H]2CCC[C@H](Nc3ccnc4cc(Cl)ccc34)C2)nc(N2CCCCCC2)n1`, the growth was -75.7% (active) with SK-MEL-2 melanoma; 7.62% (active) in the assay with EKVX NSCLC; -95.6% (active) in the assay on UO-31 renal; -67.7% (active) in the assay with TK-10 renal; -85.5% (active) in the assay on ACHN renal; -87.6% (active) with A498 renal. The growth in the assay with CCRF-CEM leukemia was -23.1% (active); in the assay on SR leukemia, -57.4% (active); in the assay with RPMI-8226 leukemia it was -52.2% (active); in the assay on OVCAR-8 ovarian it was -43% (active); with OVCAR-5 ovarian, -15.8% (active); with OVCAR-4 ovarian it was -5.16% (active). Moreover, the growth is -51.9% (active) in the assay on SK-OV-3 ovarian, -45.5% (active) in the assay with IGROV1 ovarian, -58.8% (active) with OVCAR-3 ovarian and -39.8% (active) with NCI/ADR-RES ovarian.

In the case of `Cc1cc(C)nc(SC2=C(Nc3cccc(Cl)c3C)C(=O)N(Cc3ccccc3)C2=O)n1`, the growth in the assay on SK-MEL-2 melanoma was 69.6% [30 µM]; in the assay with EKVX NSCLC, 47.2% [30 µM]; with UO-31 renal, 14.7% [30 µM]; in the assay with TK-10 renal, 60.5% [30 µM]; in the assay on ACHN renal, 65.2% [30 µM]; in the assay with A498 renal, 40.1% [30 µM]. Also, the growth with CCRF-CEM leukemia was 26.9% [30 µM]; in the assay on MOLT-4 leukemia, 4.41% [30 µM] (active); with SR leukemia, 31.8% [30 µM]; with RPMI-8226 leukemia, 12.5% [30 µM]; in the assay on OVCAR-8 ovarian, 64.2% [30 µM]; in the assay on OVCAR-5 ovarian, 81.8% [30 µM]. The growth in the assay on OVCAR-4 ovarian was 49% [30 µM]; in the assay on SK-OV-3 ovarian it was 91.6% [30 µM]; in the assay with IGROV1 ovarian it was 73% [30 µM]; in the assay with OVCAR-3 ovarian, 64.6% [30 µM]; with HS 578T breast, 60.7% [30 µM]; in the assay on NCI/ADR-RES ovarian it was 52.1% [30 µM].

Consider `Cc1nn(-c2cc(=O)[nH]c3ccccc23)c(N)c1C#N`, for which the growth in the assay with SK-MEL-2 melanoma is 103%; with EKVX NSCLC it was 96.3%; with UO-31 renal, 67.5%; in the assay with TK-10 renal, 112%; with ACHN renal, 101%; in the assay on CAKI-1 renal, 87.5%. Moreover, the growth with CCRF-CEM leukemia was 102%; with MOLT-4 leukemia it was 106%; in the assay with SR leukemia, 105%; in the assay with RPMI-8226 leukemia, 99.9%; with OVCAR-8 ovarian, 99.2%; in the assay on OVCAR-5 ovarian, 101%. Also, the growth is 105% in the assay on OVCAR-4 ovarian; 111% with SK-OV-3 ovarian; 77.7% in the assay on IGROV1 ovarian; 106% in the assay with OVCAR-3 ovarian; 98.6% in the assay with HS 578T breast; 108% in the assay on NCI/ADR-RES ovarian.

As to `COc1ccc2c(c1)C(=O)/C(=C/c1ccccn1)CC2`, the growth with SK-MEL-2 melanoma is 81.3%; in the assay with EKVX NSCLC, 92.5%; with UO-31 renal, 90%; in the assay with TK-10 renal it was 55.7%; in the assay on ACHN renal, 54.1%; with A498 renal, 120%. In addition, the growth is -6.73% (active) with CCRF-CEM leukemia; 21.5% with MOLT-4 leukemia; 7.35% (active) with SR leukemia; -10.3% (active) with RPMI-8226 leukemia; 85.4% in the assay with OVCAR-8 ovarian; 92.1% in the assay on OVCAR-5 ovarian. Also, the growth is 98% with SK-OV-3 ovarian; 85.6% with IGROV1 ovarian; 62.1% with OVCAR-3 ovarian; 98.1% in the assay with HS 578T breast; 88.6% with NCI/ADR-RES ovarian.
